A selection: hits, their analogues and other compounds. The true share with any hit is near 3.3%.
NPSR antag – blocks cAMP signaling of the human neuropeptide S receptor; Potency, µM (titrated, usually from 38.3 µM), hits mostly inhibitors; CHO-NPSR cells, cAMP TR-FRET, antagonist mode; Q6W5P4; 1% of 220,000 active; note: nearly all actives have a fitted effect of over 50% in size
Target sequence (Q6W5P4 whole entry, looked up): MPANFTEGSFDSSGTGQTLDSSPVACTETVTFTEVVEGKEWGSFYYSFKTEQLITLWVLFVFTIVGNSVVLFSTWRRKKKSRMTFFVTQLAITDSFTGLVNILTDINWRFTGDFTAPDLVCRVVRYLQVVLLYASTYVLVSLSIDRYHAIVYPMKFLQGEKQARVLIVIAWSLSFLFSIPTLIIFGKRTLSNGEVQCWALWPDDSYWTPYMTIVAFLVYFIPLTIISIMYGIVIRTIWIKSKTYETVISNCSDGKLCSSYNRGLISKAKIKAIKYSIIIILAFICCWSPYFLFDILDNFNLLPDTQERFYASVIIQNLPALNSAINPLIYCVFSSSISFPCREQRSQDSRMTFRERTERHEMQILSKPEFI
IMPase inh – membrane-permeable compound that blocks inositol monophosphatase. P97697. CHO-M1 cells, IP1 accumulation, HTRF TR-FRET ratio. inhibition (IP1 accumulation), % at 46.1 µM. 120,000 tested, under 10 active; active = well fitted curve in the direction sought with a large enough effect in the signal ratio, not every such curve was filed as active; inconclusive = small, poorly fitted or top-dose-only effect, or a change in a side signal; inactive = no such curve, though single readings can be large or run the other way; the % refers to the signal ratio;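 note: cells stimulated with carbachol in lithium chloride buffer; higher means more IMPase inhibition seen as more IP1 and lower FRET ratio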
Target sequence (P97697 whole entry, looked up): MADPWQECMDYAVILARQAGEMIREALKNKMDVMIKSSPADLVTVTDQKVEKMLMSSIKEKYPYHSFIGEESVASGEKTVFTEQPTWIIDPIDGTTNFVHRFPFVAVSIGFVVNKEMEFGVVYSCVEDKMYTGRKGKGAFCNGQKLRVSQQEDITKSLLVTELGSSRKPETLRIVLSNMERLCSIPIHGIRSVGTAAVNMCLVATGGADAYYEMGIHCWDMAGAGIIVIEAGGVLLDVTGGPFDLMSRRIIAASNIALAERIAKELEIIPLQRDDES
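CHO-M1, 2000 cells/well, cultured 16–30 h; cpd up to 46 uM; carbachol (50 uM solution, stimulation buffer w/ 50 mM LiCl, pH 7.4), 30 min 37C; IP-One TR-FRET, 10 min RT; Ex 320/Em 665, 620; Hill-fit AC50.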
PNC assembly inh – perinucleolar compartment assembly inhibition. activity change (PNC), negative = inhibition, % at 10 µM. 3.1% of 140,000 active. PC3M PTB-GFP, PNC prevalence imaging, 16 h; active compounds read low;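 active = readout at or below -70, meaning at least 70% loss of cells showing the perinucleolar compartment, a nuclear body marking cancer cells; inconclusive = readout between -30 and a set limit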
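Compounds are pinned in duplicate onto adhered PC3M cells stably expressing GFP-tagged PTB and incubated 16 h at 37 C. Cells are then fixed, nuclei stained with Hoechst, and PNC-positive cells counted.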
HTT aggregate – inhibitors of mutant huntingtin aggregate formation in PC12 cells; PC12 HttQ103-GFP aggregates, Acumen cytometry, 40 h; Potency, µM (titrated, usually from 46.1 µM), usual class: inhibitors; 1.1% of 220,000 active; AID 1688; note: nearly all actives have a fitted effect of over 60% in size
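Quantitative HTS on tebufenozide-induced (100 nM) PC12 cells stably expressing polyQ103 Huntingtin exon 1–GFP. Reduction of bright GFP aggregates, detected by laser scanning cytometry after lysis, identified actives across the titration.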
HTT ATP protect – Huntington cell model cytoprotection by ATP luminescence; AID 1471; 0.14% of 230,000 active; PC12 HTT-Q103 induced, cytoprotection, ATP luminescence, 40 h; Potency, µM (doses to about 56.4 µM), actives largely listed as activators; note: nearly all actives have a fitted effect of over 45% in size
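Readout: ATPlite luminescence (ATP level). Model: stable PC12, inducible Htt exon1 Q103-GFP. Inducer: tebufenozide, 100 nM final. Compounds: dose series. No G418 in medium.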
12-hLO inh – 12-hLO (ALOX12) enzyme inhibition. P18054. purified 12-hLO, xylenol orange hydroperoxide absorbance. Potency, µM (doses to about 57.1 µM), actives largely listed as inhibitors. 0.12% of 150,000 active; note: nearly all actives have a fitted effect of over 55% in size
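Purified human 12hLO (150 nM final) was preincubated with compounds for 15 min at room temperature in 25 mM Hepes pH 7.0, 0.01% Triton X-100, then reacted with 40 uM arachidonic acid for 30 min. Hydroperoxide was detected with ferrous iron/xylenol orange.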
Hits are given with their value; 0 = inactive; ? = inconclusive; - = no result shown; ! = repeats disagree; [ ] = remark or other dose. Unless noted, calls come from the whole dose curve; as a rule, active = well fitted curve in the direction sought with a large enough effect; inconclusive = small, poorly fitted or top-dose-only effect, or another doubt; inactive = no such curve, though single readings can be large; an effect the other way counts as inactive or inconclusive.

SMILES	NPSR antag	IMPase inh	PNC assembly inh	HTT aggregate	HTT ATP protect	12-hLO inh
Cc1ccc(Cn2c(=O)c3c(nc4n3CCN4Cc3ccco3)n(C)c2=O)cc1	0	0	-100	0	0[10 µM]	0
Cc1cc(C)nc(Nc2ncc(O)n2-c2ccc(Br)cc2)n1	0	-	-	-	-	-
O=C1CCCCC/C1=N/Nc1ccc(OCc2ccccc2)cc1	0	-	-	0[9.22 µM]	0[10 µM]	-
O=C1c2cccc3cccc(c23)C(=O)N1c1nccs1	0	0	0	0	0	0
CCCCN(CCCC)S(=O)(=O)c1ccc(C(=O)Nc2nnc(CSC)o2)cc1	0	0	0	?	0	0
Cn1ncc2c(Nc3ccccc3Br)ncnc21	0	0	0	0	0[10 µM]	0
COCCN1CN(S(=O)(=O)c2ccccc2)c2nc3ccccc3nc21	0	0	-117	0	0	0
N#Cc1cccc(NC(=O)N2CCCC3(CCN(C(=O)c4csnn4)CC3)C2)c1	-	-	-	-	0	0
O=C(NNc1c2ccccc2nc2ccccc12)c1ccc(O)cc1O	0	0	?	10µM	0	0
Cc1cc(C)cc(NC(=O)CCC(=O)Nc2cc(C)on2)c1	0	0	-100	0	0[10 µM]	0
O=C(N1CCCCCC1)n1c(Cc2ccccc2)nc2ccccc21	0	0	-119	?	0[1.9 µM]	0
Cc1ccc(/C=N/N2CCN(Cc3ccc(C)cc3)CC2)cc1	0	-	-	0[9.22 µM]	0[10 µM]	-
O=C(Oc1ccc(Cl)c2cccnc12)c1ccco1	4µM	0	0	?	0[10 µM]	0
C=CCN(CC=C)S(=O)(=O)c1ccc(NC(=O)COc2ccccc2OC)cc1	0	0	-88	0	0[10 µM]	0
Cc1nc(CCNC(=O)Cc2ccc(Cl)cc2)cs1	0	0	-89.9	0	0[10 µM]	0
COC(=O)c1ccc(C(NC(=O)OCc2ccccc2)/C(F)=C/[C@@H](C)C(=O)NCc2ccc(OC)c(OC)c2)cc1 (stereo partly drawn)	0	-	-119	0	0	0
COc1ccc(CC(=O)Nc2cccc(C)n2)cc1OC	0	-	-81	0	-	0
Cn1c(C(=O)NCc2ccccc2)cc2oc3ccccc3c21	0	0	-106	0	0	0
COc1ccc(C2c3c(ncn(CCCN4CCOCC4)c3=N)Oc3ccc4ccccc4c32)cc1OC (stereo not drawn)	10µM	-	-	0[9.22 µM]	0[10 µM]	-
COc1ccc(-c2csc3ncnc(NCCN4CCOCC4)c23)cc1	0	0	0	13µM	0	0
NS(=O)(=O)c1cc(C(=O)O)c(O)c2ccccc12	-	-	-	-	0[10 µM]	0[11.4 µM]
CN(C)c1ccc(/C=C/c2cc[n+](C)cc2)cc1	?	?	0	2.5µM	0	0
CCCCSc1cnn(-c2ccccc2)c(=O)c1SCCCC	12.6µM	?	-80.8	0	0[1.9 µM]	0
CCN(CC)S(=O)(=O)c1cccc(C(=O)c2c(C)cc3ccccn23)c1	0	-	-93.9	0	0[10 µM]	0
O=C(O)c1n[nH]c2c1CCCC2	0	0	0	0	0	0
SMILES	NPSR antag	IMPase inh	PNC assembly inh	HTT aggregate	HTT ATP protect	12-hLO inh
O=C(O)CCC/C=C\CC1C2CCC(O2)C1CNNC(=O)Nc1ccccc1 (stereo not drawn)	-	-	-	-	0	0
COC(=O)C1=C(C)C(c2cccs2)NC(=O)N1C (stereo not drawn)	0	0	-100	0	0[10 µM]	0
COc1ccccc1N1C[C@@H]2C[C@@H](c3ccco3)N3CCC[C@@]23C1=O	0	-	-	7.1µM	0	-
CCOC(=O)c1cc(CC)sc1NC(=O)c1cc([N+](=O)[O-])ccc1N1CCOCC1	0	0	-84	0	0	0
CC(=O)c1c(O)c(C)c(O)c2c1OC1=CC(=O)[C@H](C(C)=O)C(=O)[C@]12C	-	-	-	-	0	-
c1ccccc1	-	-	-	-	0	0
COc1cccc(C2(c3cccc(OC)c3)CC2C(=O)Nc2ccccc2Cl)c1 (stereo not drawn)	0	0	-81.7	0	0[10 µM]	0
O=C(CCC1CCCN(c2ncccn2)C1)NCc1ccc(F)c(F)c1 (stereo not drawn)	0	-	-	0[9.22 µM]	0[10 µM]	-
Cc1nnc(SCC(=O)Nc2ccc(Cl)cn2)s1	0	0	-119.3	0	0[10 µM]	0
Cc1nn(Cc2ccc(Cl)cc2Cl)c(C)c1NC(=O)CCl	0	?	0	3.55µM	0[10 µM]	0
O=C(N/N=C/c1cccc([N+](=O)[O-])c1O)c1cccs1	0	0	0	16µM	0[10 µM]	0
COc1cc(O)c(C(CCN2CCN(c3ccccc3)CC2)c2cc(OC)c(OC)c(OC)c2)c(OC)c1 (stereo not drawn)	5µM	-	-	0[9.22 µM]	0[10 µM]	-
C[C@@H]1CC2(OC3C[C@@]4(C)C5=CC[C@H]6C(C)(C)C(O[C@@H]7OC[C@@H](O)[C@H](O)[C@H]7O)CC[C@@]67C[C@@]57CC[C@]4(C)C31)OC(O)C1(C)OC21 (stereo partly drawn)	-	-	-	-	0	0
CNc1sc(C(=O)c2ccccc2F)c(N)c1-c1nc2ccccc2s1	3.98µM	0	0	0	0	0
COc1cccc(C(=O)N2CCN(C(=O)c3cccc4ccccc34)CC2)c1OC	0	0	0	?	0	0
Oc1cccc2ccc(SSc3ccc4cccc(O)c4n3)nc12	-	-	-	-	0[10 µM]	?
CCOC(=O)CC1C(=O)NCCN1c1nc2c(C)cccn2c(=O)c1/C=C1\SC(=S)N(CC(C)C)C1=O (stereo not drawn)	10µM	-	-	0[9.22 µM]	0[10 µM]	-
Cc1nc(SCC(=O)Nc2ccccc2C(F)(F)F)c(C#N)c(C)c1CC(=O)c1ccc(Br)cc1	10µM	0	?	0	0	0
COc1ccc(CC(=O)Nc2cccc(-c3nnc(-c4cccc(C)c4)o3)c2)cc1OC	?	0	0	11µM	0[10 µM]	0
O=C1Cc2cc(CCN3CCN(c4nsc5ccccc45)CC3)c(Cl)cc2N1	0	-	-	-	-	-
OC1c2ccccc2-c2nc3ccccc3cc21 (stereo not drawn)	-	-	-	-	0	0
NS(=O)(=O)O	-	-	-	-	0	0
COCCn1c(=O)c(CCc2ccccc2)nc2cnc(N3CCOCC3)nc21	-	-	-	-	0	-
Cc1ccc(CC(=O)NCc2ccc3c(c2)OCO3)cc1	0	0	0	0	0	0
CCc1nnc(NC(=O)CSc2nnc(COc3ccccc3)n2-c2ccc(C)cc2)s1	0	0	0	0	0	0
O=C(c1ccc(Cl)cc1)c1cc([N+](=O)[O-])ccc1N1CCOCC1	0	-	-	?	0[10 µM]	-
COC(=O)c1c[nH]n2c(=O)cc(C)nc12	0	0	0	0	0	0
COc1cc(OC)c(NC(=O)c2cn(C3CCCC3)c(=O)c3c2c2ccccc2n3C)cc1Cl	-	0	-	-	-	-
Cc1cc(F)ccc1NCc1ccccc1-c1nnc(-c2ccccc2Cl)o1	-	0	-	-	-	-
O=C(Cc1nc(-c2ccc([N+](=O)[O-])cc2)cs1)Nc1ccccc1	0	0	-100	0	0	0

Source: PubChem BioAssay (National Center for Advancing Translational Sciences (NCATS))
